# Screens deposited in PubChem BioAssay by several laboratories.
# Only some compounds are listed: those with a hit (about 3.7% of all), similar ones and a draw of the others.
# TIM10 inh = TIM10 yeast growth inhibition; AID 463195; inhibition, % at 10 µM; hit rate 1.4% among 330,000; S. cerevisiae TIM10 strain growth, BacTiter-Glo luminescence, 24 h;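 active means inhibition of 40% or more at the single tested concentration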;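 further: wild-type TIM10 isogenic control strain grown at permissive 25 °C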
# tim10-1 inh = tim10-1 yeast growth inhibition; S. cerevisiae tim10-1 ts strain growth, BacTiter-Glo, 24 h; AID 463190; hit rate 2.2% among 330,000; inhibition, % at 20 µM;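 active means inhibition of at least 40%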;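 further: mutant grown at 25 °C; 0% = DMSO wells with yeast and 100% = wells holding no yeast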
# tim23-1 inh = tim23-1 yeast growth inhibition; inhibition, % at 20 µM; hit rate 1.3% among 330,000; S. cerevisiae tim23-1 growth, BacTiter-Glo luminescence, 24 h;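 active means growth inhibition of the mutant yeast at or above 50%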;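 further: temperature-sensitive mutant grown at 25 °C; plate controls were DMSO-treated mutant yeast for no effect and medium wells lacking yeast for full effect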
# PfHsp90 yeast 2 = inhibits growth of yeast expressing Plasmodium falciparum Hsp90; S. cerevisiae expressing PfHsp90, BacTiter-Glo ATP, 48 h; yeast lacking PDR1 and PDR3 efflux regulators; inhibition, % at 9.4 µM; hit rate 0.32% among 310,000;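 active means every replicate shows inhibition above about 80%, whatever the replicate mean, limit read from the data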;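 further: 0% = DMSO neutral controls and 100% = 20 µM radicicol positive controls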
# NLRP3 yeast inh = inhibitors of NALP3 inflammasome in yeast; inhibition, % at 10 µM; hit rate 0.39% among 330,000; Yeast reconstituted NLRP3/ASC/caspase-1, beta-gal luminescence, 24 h;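 active means inhibition of 50% or more; inactive means inhibition below 50%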;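 further: plate controls were induced DMSO wells for no effect and uninduced yeast grown without galactose for full effect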
# NALP3 confirm = confirmation of NALP3 inhibitors in yeast; inhibition, % at 10 µM; hit rate 81% among 1,300; shares compounds with NLRP3 yeast inh; yeast expressing human NALP3, luminescence; in the data active means inhibition above about 48%
# Casp1-ASC yeast = active in yeast caspase-1-ASC counter-screen for NALP3 inhibitors | shares compounds with NLRP3 yeast inh | yeast expressing Caspase-1-ASC, luminescence counter screen | AID 488784 | hit rate 66% among 1,000 | inhibition, % at 10 µM
# NALP3 retest = retest-confirmed inhibitor of NALP3 in yeast; shares compounds with NLRP3 yeast inh; yeast expressing human NALP3, luminescence read-out; inhibition, % at 10 µM; hit rate 53% among 1,000
# * hit, by the source's call; nt = not tested or not shown. Unless noted, no stated cut-off is given here; in the data, active means inhibition above about 50%; inactive means the rest.
SMILES,TIM10 inh,tim10-1 inh,tim23-1 inh,PfHsp90 yeast 2,NLRP3 yeast inh,NALP3 confirm,Casp1-ASC yeast,NALP3 retest
Cc1nc2cc(NC(=O)c3ccc([N+](=O)[O-])s3)ccc2s1,34,20,44,-8,61*,68*,nt,nt
COc1ccccc1N(CC(=O)NC1CCCC1)C(=O)CCC(=O)Nc1ccccn1,13,-3,1,-6,2,nt,nt,nt
O=C(c1cc(S(=O)(=O)N2CCOCC2)ccc1Cl)N1CCCCC1CO (stereo not given),4,-12,-2,8,5,nt,nt,nt
Cc1onc(-c2ccccc2Cl)c1C(=O)N1C=CC(C(F)(F)F)=NCC1,13,7,21,1,50*,66*,45,53*
Nc1c(-c2ccccc2)cnn1-c1cccc(Cl)c1,-57,-56,34,-2,50*,76*,59*,54*
COc1cc(NC(=S)Nc2ccc(Br)cc2Cl)c(OC)cc1Cl,36,39,21,-11,18,nt,nt,nt
COc1ccnc(-n2cccc2/C=N/O)c1C#N,-15,-5,-4,10,14,nt,nt,nt
CCCOc1ccc(-c2cn3ccccc3n2)cc1,8,-18,40,3,72*,56*,88*,76*
O=c1cc(CSc2ccc(Cl)cc2)nc(-c2ccccn2)[nH]1,-33,27,25,105*,64*,84*,97*,91*
COc1ccc2c(c1)C(O)C(CO)C(C(=O)O)C2 (stereo not given),nt,nt,nt,2,nt,nt,nt,nt
CCCCCCCCNC(C)C(O)c1ccc(SC(C)C)cc1 (stereo not given),-81,21,38,-35,67*,64*,52*,64*
Cc1ccn(S(=O)(=O)c2ccc(N3CCCC3=O)cc2)n1,-16,-4,-3,33,1,nt,nt,nt
CCc1noc(C)c1C(=O)Nc1nc2ccc(F)cc2s1,2,13,36,18,68*,78*,75*,66*
COC(=O)Cn1nc(-c2ccccc2)c2ccccc21,24,26,24,9,97*,99*,99*,98*
Oc1ccc(N=Nc2ccc3c(c2)OCCO3)c(O)c1,17,31,36,1,50*,66*,nt,nt
C[C@]12C=C[C@H](O)CC1=CCC1C2CC[C@@]2(C)C1CCC21OCCO1 (stereo not given in full),16,5,29,11,57*,71*,nt,nt
CCOC(=O)CN1C(=O)N[C@@H](c2ccco2)C(C(=O)OC)=C1C,-4,-21,-2,-5,9,nt,nt,nt
CCOc1cc(/C=C2\N=C(SC(C)C(N)=O)N(c3ccc(OC(F)F)cc3)C2=O)ccc1O (stereo not given),3,14,16,20,23,nt,nt,nt
O=C(NC(=S)NCCN1CCOCC1)c1ccc(Cl)cc1Cl,0,10,-9,9,17,nt,nt,nt
COc1c(Cl)cnn(-c2ccccc2)c1=O,15,3,-3,15,2,nt,nt,nt
Cc1ccc(Cl)cc1NC(=O)c1cnn2c1NC(c1ccco1)CC2C(F)(F)F (stereo not given),14,16,25,35,58*,66*,72*,57*
CSc1oc(-c2ccccc2)nc1S(=O)(=O)c1ccc(C)cc1,-9,18,8,-1,53*,68*,56*,48
Cc1ccc(-c2c[nH]c(=S)n2-c2ccccc2)cc1,26,19,4,16,61*,36,39,29
CN1C[C@@H]2[C@@H]3C(=O)N(Cc4ccccc4)C(=O)[C@@H]3[C@](C)(C1=O)N2C(=O)c1ccc(Br)cc1,nt,nt,nt,-9,nt,nt,nt,nt
CCOc1ccccc1OCCC(=O)OCC(=O)Nc1c(C)cc(C)cc1C,-3,18,26,-12,12,nt,nt,nt
Fc1ccc(N2CCN(Cc3cnc(Cl)s3)CC2)cc1,0,-8,5,-1,-24,nt,nt,nt
Cn1cccc1/C=C1\Cc2ccccc2C1=O,14,-21,25,25,54*,69*,nt,nt
Cc1ccc(C(=O)NCC(=O)NCC(=O)OCc2ccc(Cl)cc2)cc1,-20,-3,-2,6,7,nt,nt,nt
